What follows are compounds tested on DYRK1A. Details: concentration: 1 μM, replicates: in singlicate; n = 1.
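Also: KINOMEscan kinase panel screen.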

SMILES | %Inh
COc1cc2ncnc(Nc3cccc(Br)c3)c2cc1OC.Cl [GI230329] | 15%
CS(=O)(=O)CCNCc1nc(-c2ccc3ncnc(Nc4ccc(OCc5ccccc5)c(Cl)c4)c3c2)cs1.Cl [GW582764] | 19%
COc1ccc2cc(-c3nc(-c4ccccc4C(C)C)[nH]c3-c3ccncc3)ccc2c1 [SB-660566] | 31%
COc1ccc(Nc2nccc(N3CCC(NC(=O)C(C)c4ccc(Cl)cc4)CC3)n2)cc1 (stereo not shown) [GSK1379812] | 99.2%
Cc1ccccc1-c1cc(-c2c[nH]nc2-c2ccccn2)ccn1 [GW680061] | 14%
CC[C@@H]1CO[C@H](C(=O)Nc2ccccc2)CN1c1cc(-c2ccc3c(N)n[nH]c3c2)nc(NC)n1 [GSK2376236] | 1%
O=C1NC(=O)C(c2ccc(Cl)cc2)=C1Nc1cccc(Cl)c1 [SB-317651] | 15%
Cc1c(Cn2c3ccccc3n3c(=O)cc(N4CCOCC4)nc23)cccc1C(F)(F)F [GSK2306394] | 7%
Cc1ccc(NC(=O)Nc2ccccc2F)cc1-c1ccc(C(=O)Nc2ccncc2)cc1 [GSK1398477] | 26%
O=c1cc(N2CCOCC2)nc2n(Cc3cccc(Cl)c3Cl)c3ccccc3n12 [GSK2299009] | 28%
CC(=O)c1c(C)c2cnc(Nc3ccn(C)n3)nc2n(C2CCCC2)c1=O | 13%
COc1cccc(CNC(=O)NC2CCN(c3ccnc(Nc4ccc(F)cc4)n3)C2)c1 (stereo not shown) [GSK1379723] | 39%
CC(=O)c1c(C)c2cnc(Nc3ccc(N4CCNCC4)cn3)nc2n(C2CCCC2)c1=O | 0%

Source: paper PMC5540273 (PLoS ONE, 2017)
